# GC-B act: GC-B (human) receptor activation; P20594; HEK293-GC-B cells, CNP EC30, cGMP TR-FRET; 0% at EC30 CNP, 100% saturating CNP; activation, % at 10 µM; 370,000 tested, 0.11% active; AID 1920062;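 active means activation at 10 µM reaching about 35% in either raw or pattern-adjusted values, limit read from the data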
# Target sequence (P20594 whole entry, looked up): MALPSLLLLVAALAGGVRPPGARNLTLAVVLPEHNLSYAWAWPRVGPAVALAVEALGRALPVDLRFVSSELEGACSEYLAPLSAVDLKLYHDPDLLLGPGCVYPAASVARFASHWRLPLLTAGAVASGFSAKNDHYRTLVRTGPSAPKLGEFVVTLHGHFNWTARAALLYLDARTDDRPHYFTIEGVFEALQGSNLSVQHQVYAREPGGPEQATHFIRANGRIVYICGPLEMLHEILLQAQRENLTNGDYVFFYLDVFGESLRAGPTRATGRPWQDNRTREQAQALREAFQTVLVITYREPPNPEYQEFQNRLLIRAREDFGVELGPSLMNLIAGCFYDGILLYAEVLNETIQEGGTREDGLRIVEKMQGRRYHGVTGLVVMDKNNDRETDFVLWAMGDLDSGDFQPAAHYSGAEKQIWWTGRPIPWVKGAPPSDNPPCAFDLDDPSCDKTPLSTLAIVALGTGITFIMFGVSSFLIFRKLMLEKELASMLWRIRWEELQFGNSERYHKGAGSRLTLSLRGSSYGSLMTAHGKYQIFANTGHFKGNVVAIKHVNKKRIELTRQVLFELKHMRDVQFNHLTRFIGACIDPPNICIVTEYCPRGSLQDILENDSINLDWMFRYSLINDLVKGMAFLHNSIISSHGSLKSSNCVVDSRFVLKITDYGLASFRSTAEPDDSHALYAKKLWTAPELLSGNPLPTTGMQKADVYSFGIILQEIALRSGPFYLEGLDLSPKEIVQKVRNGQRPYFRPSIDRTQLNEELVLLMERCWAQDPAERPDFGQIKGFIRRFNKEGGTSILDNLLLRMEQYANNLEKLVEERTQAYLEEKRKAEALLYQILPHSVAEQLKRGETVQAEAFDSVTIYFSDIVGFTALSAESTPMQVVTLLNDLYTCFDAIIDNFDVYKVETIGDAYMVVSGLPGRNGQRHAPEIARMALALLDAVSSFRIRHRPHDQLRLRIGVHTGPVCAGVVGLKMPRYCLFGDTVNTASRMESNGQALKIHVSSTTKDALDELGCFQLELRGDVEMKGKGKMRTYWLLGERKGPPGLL
# Myeloid diff MLP: myeloid differentiation induction; ER-HoxA9 myeloid progenitors, lysozyme-GFP differentiation, flow cytometry; calls only at 10 µM; 360,000 tested, 1% active; AID 624256;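 active means normalized GFP-positive differentiation at or above the plate's own cutoff, the solvent-only control mean plus 3 SD; inconclusive means no clear call, values can overlap the other calls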;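 further: cells exposed to compound for four days before flow analysis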
# Granule exo inh: lytic granule exocytosis inhibition. TALL-104 LAMP-1 surface exposure, flow cytometry; cells stimulated with thapsigargin and PMA. inhibition, % at 10 µM. 360,000 tested, 0.66% active. AID 651702;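 active means inhibition above about 55%, limit read from the data; inconclusive means no clear call, values can overlap the other calls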
# NPR1 activator: GC-A (human) enzyme activation. P16066. HEK293 GC-A cells, cGMP TR-FRET, EC30 ANP; 0% at EC30 ANP, 100% saturating ANP. 370,000 tested, 0.14% active. activation, % at 10 µM; in the data active means activation above about 40%
# Granule exo CP1: lytic granule exocytosis inhibition. shares compounds with Granule exo inh. TALL-104 cells, LAMP-1 externalization, flow cytometry; stimulated with PMA plus thapsigargin. inhibition, % at 10 µM. 1,500 tested, 11% active. AID 651954; in the data active means inhibition above about 60%;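 further: 0% = stimulated vehicle wells and 100% = unstimulated wells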
# * marks the source's active call; other numbers are inactive results; i = inactive; ? = inconclusive; · = no result given; + = active, no number. This is a sample that favours compounds with a hit; in the whole collection about 1.8% have one here.
SMILES,GC-B act,Myeloid diff MLP,Granule exo inh,NPR1 activator,Granule exo CP1
CCOc1ccc(-n2c(SCc3cc(=O)oc4cc(C)c(C(C)C)cc34)nnc2-c2cccnc2)cc1,-3,i,-1,0,·
O=C(Nc1ccc(-c2nc3ccccc3[nH]2)cc1)c1ccccc1NS(=O)(=O)c1ccc(F)cc1,5,i,68*,3,5
O=S1(=O)c2ccc(Br)cc2OC[C@@H](Cc2ccccc2)N1Cc1cn(Cc2ccc(C(F)(F)F)cc2)nn1,5,·,·,-2,·
Cc1ccc2nc(/C(C#N)=C/c3ccc(-c4ccccc4C(=O)O)o3)[nH]c2c1,-1,i,8,4,·
COc1ccc(N=C2S/C(=C\c3ccc(C)o3)C(=O)N2CC(C)C)cc1,-4,i,9,1,·
CCOC(=O)c1cc(-c2csc(Nc3c(C)cc(C)cc3C)n2)on1,4,i,91*,-14,86*
Cc1ccnc(Nc2nc(-c3ccc(O)c(O)c3)cs2)c1,-4,i,72*,-5,-12
Cc1ccc2nc(N(CCCN(C)C)C(=O)c3cc(-c4cccs4)nc4ccccc34)sc2c1,2,i,72*,-6,40
COC(=O)[C@H](C)NC(=O)[C@H](CC(C)C)NC(=O)OC(C)(C)C,0,·,·,1,·
O=C(NCc1cc(C(F)(F)F)ccc1Cl)c1cccc2c1C(=O)c1ccc(N3CCCCC3)cc1S2(=O)=O,4,?,-15,-1,·
COc1ccc(Cl)cc1-c1cc(C(=O)NCc2ccc(C(F)(F)F)cc2)[nH]n1,7,i,86*,17,32
O=C(Cc1cccs1)Nc1nc(-c2ccc(F)cc2F)cs1,-1,i,64*,4,-7
COc1ccccc1CN1C[C@@H]2C[C@@H](C3=Cc4cc(Cl)ccc4OC3)N3CCC[C@@]23C1=O,-6,i,56*,-4,-2
CCCCCc1c(-c2cccc(OC)c2)ncn1CCc1ccccc1OC,-8,i,76*,-9,47
CC(C(=O)c1ccc(Br)cc1)[n+]1cccc(NC(=O)c2ccccc2)c1 (stereo not given),4,i,-1,2,·
COc1ccc(-n2ccnc2CN2CCCC(CO)(Cc3cccc(OC)c3)C2)cc1 (stereo not given),-9,i,60*,-13,-13
Cn1c(N/N=C2\CCCc3ccccc32)nc2c1c(=O)n(Cc1ccccc1)c(=O)n2C,21,i,4,12,·
CCOc1ccc2[nH]c3c(N4CCc5ccccc5C4)ncnc3c2c1,23,?,97*,13,98*
COC(=O)CSc1nnc(C)n1-c1cccc(OC)c1,5,i,2,0,·
COc1ccc(Oc2nc(-c3cccnc3)nc3ccccc23)cc1,-23,i,88*,-24,-2
CC(=O)Nc1cccc(NC(=O)Cc2cccs2)c1,-6,i,10,6,·
COCCNc1nc2c(c(=O)n(C)c(=O)n2C)n1Cc1cccc(C)c1,5,i,2,5,·
CC(C)(C)CSc1nnc(-c2cccnc2)n1Cc1ccccc1,6,·,·,-1,·
COc1ccc(-c2cc(C(F)(F)F)c(C#N)c(SCC(=O)Nc3nc(C)co3)n2)cc1,-1,i,-5,2,·
Cc1cccn2c(=O)c3cc(C(=O)NC4CCCCC4)c(=N)n(Cc4ccc(F)cc4)c3nc12,6,i,70*,13,40
SMILES,GC-B act,Myeloid diff MLP,Granule exo inh,NPR1 activator,Granule exo CP1
CCOC(=O)NC1(C(F)(F)F)N=C(c2ccccc2)NC1=O (stereo not given),7,i,-2,1,·
CCCCn1c(NC(=O)CC)c(C#N)c2nc3ccccc3nc21,·,i,5,·,·
Cc1ccc(NC(=O)CN(C)CC(=O)Nc2ccc(N3CCOCC3)cc2)cc1F,-5,i,99*,1,-11
CC(=O)N1CN(C2CC(C)(C)NC(C)(C)C2)Cc2c1sc1c2CCCC1,-6,i,-3,-1,·
CCc1nc2sc(C(C)=O)c(N)c2c2c1CCCC2,-3,i,64*,-5,-11
CC(C)Oc1ccc(C(=O)CCN2CCCCC2)cc1,-8,i,95*,13,5
Cc1cc(F)ccc1S(=O)(=O)Nc1ccccc1C(=O)Nc1ccccc1-c1nc2ccccc2[nH]1,·,i,90*,·,94*
Cc1nc2ccccc2c(=O)n1NC(=O)COc1ccccc1,0,i,7,3,·
COC(=O)[C@]12C[C@H](CC(=O)NCC34CC5CC(CC(C5)C3)C4)C(=O)N(CCc3ccc(OC)c(OC)c3)C1=C[C@H](C(C)(C)C)O[C@@H]2C,-7,·,·,1,·
COc1cc(C)cc(OC)c1OCC(=O)Nc1cc(C)on1,1,i,69*,-1,-4
c1ccc2cc3[nH]c(CNc4nc(N5CCOCC5)nc5c4ncn5-c4ccsc4)nc3cc2c1,1,·,·,-6,·
Cc1ccc(Cn2cc(CN(C3CC3)S(=O)(=O)c3ccccc3Br)nn2)cc1,0,·,·,1,·
O=C1CC(Sc2nnnn2-c2ccccc2)C(=O)N1c1cccc(Cl)c1 (stereo not given),36*,·,99*,29,101*
COc1ccc(NCc2nnc(SCC(=O)NCc3ccccc3)n2-c2ccccc2OC)cc1,-2,i,20,0,·
COc1ccc(-c2nnn3c2Cn2c4ccccc4c(=O)n2[C@@H](C)C3)cc1,-8,·,·,-3,·
CCN(c1ccccc1)S(=O)(=O)c1ccc(OC)c(NC(=O)CNCCc2ccccc2)c1,0,i,85*,-4,11
CCCN(CCC)S(=O)(=O)c1cccc(-c2csc(C)n2)c1,-1,i,59*,4,-5
CCC(=O)Nc1c(C#N)c2nc3ccccc3nc2n1-c1ccccc1C,-5,i,3,-1,·
c1ccc(Cn2c(SCC3CCCCC3)nnc2-c2cccnc2)cc1,3,·,·,2,·
CCCCNC(=O)CCC(=O)Nc1ccc2nc(N3CCOCC3)cc(C)c2c1,-3,i,-2,3,·
Clc1ncnc2c1oc1ccccc12,34,i,72*,53*,-4
COc1cccc(C2Nc3ccccc3C(=O)N2c2ccc(F)cc2)c1O (stereo not given),-1,i,66*,-3,-10
CCOC(=O)c1c(C)[nH]c(C)c1S(=O)(=O)NCCc1ccc(SC)cc1,0,i,2,-1,·
COC(=O)c1c(NC(=O)c2ccccc2OC)sc(C(=O)N2CCOCC2)c1C,-2,i,68*,-2,-3
O=C(/C=C/c1ccco1)NC(=S)Nc1ccccc1O,-3,i,-1,2,·
CNCc1ccccc1Sc1cc(O)ccc1O,1,i,73*,0,9
Cc1cc(C)nc(/N=C(\N)Nc2cccc(OCc3ccccc3)c2)n1,-1,i,85*,-8,-10
Cc1cc(N/N=C/c2ccc(F)cc2)nc(NCc2ccccc2)n1,0,i,-1,2,·

# Assay outcomes (PubChem BioAssay)
